Pf growth 96h: inhibits malaria parasite growth, 96 h | P. falciparum luciferase reporter growth, 96 h | Potency, µM (top dose mostly 28.7 µM), usual class: inhibitors | 6.9% of 320,000 active | AID 504834
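Two-generation exposure (96 h) targets delayed-death phenotype. Reporter parasites carrying integrated firefly luciferase, in red cells at 2% hematocrit and 0.05% parasitemia final, kept at 37 C, 5% CO2; luminescence loss indicates inhibition.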
Shiga toxin inh: blocks Shiga toxin action in Vero cells | Vero cells, Shiga toxin protein synthesis inhibition reporter | inhibition, % at 38.7 µM | 9.2% of 290,000 active | AID 2315; in the data active = inhibition mostly above about 28%, no sharp cut-off; inactive = mostly below about 43%
NS1 function inh: influenza NS1 inhibition; Potency, µM (doses to about 46.1 µM); 0.4% of 270,000 active; calls by dose curve; note: actives are rising curves; nearly all actives have a fitted effect of over 50% in size
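Read-out: OD600 growth recovery of NS1-expressing budding yeast. Cells grown overnight at 30C in -URA glucose medium, washed, resuspended and diluted 1:100 in 2% galactose assay medium, pH 6.0. Same strain lacking NS1 served as positive control.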
Cycloheximide cs: counter-screen for Shiga toxin inhibitors: cycloheximide protein synthesis inhibition; AID 2314; cell reporter, cycloheximide protein synthesis inhibition counterscreen; 12% of 300,000 active; max response, %; in the data active = max response mostly above about 13%, no sharp cut-off; inactive = mostly below about 14%; note: read at 38.3 µM for the half of the compounds with a filed dose
Pf growth 48h: P. falciparum growth inhibition at 48 hours (one generation). P. falciparum luciferase growth in erythrocytes, 48 h. Potency, µM (doses to about 28.7 µM), hits mostly inhibitors. 5.9% of 310,000 active
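Here the parasites carry a stable luciferase gene and grow inside erythrocytes in Albumax-based RPMI medium with compound for one erythrocytic cycle. Activity is scored as loss of luminescent signal.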
Each line names hits and unclear results; the compound was inactive in the other large screens. Only some compounds are listed: those with a hit (about 21% of all), similar ones and a draw of the others. Unless noted, calls come from the whole dose curve; as a rule, active = well fitted inhibition curve with a large enough effect; inconclusive = small, poorly fitted or top-dose-only effect, or another doubt; inactive = no such curve, though single readings can be large or run the other way.

O=Cc1cc(-c2ccccc2)[nH]c1-c1ccccc1	Cycloheximide cs 24 (no result: Shiga toxin inh)
COC(=O)CCC(=O)OC1(C)C(=O)C=C2C=C(C3CC3)N(Cc3ccccc3)C=C2C1=O (stereo not drawn)	Pf growth 96h inconclusive, Pf growth 48h inconclusive
COc1cc(NC(=O)C2CCCC2)c(OC)cc1Cl	Pf growth 96h 9.3µM (no result: Pf growth 48h)
COc1ccc(S(=O)(=O)NCc2cccnc2)cc1C(=O)Nc1ccccc1	Pf growth 96h 10.4µM
CN(c1cccc(Cl)c1)S(=O)(=O)c1cccc(C(=O)Nc2ccc3c(c2)CCC3)c1	Pf growth 96h inconclusive, Shiga toxin inh 46.9, NS1 function inh inconclusive, Cycloheximide cs 30.0, Pf growth 48h inconclusive
COC(=O)C(NC(C)=O)(Nc1ccc(C)cn1)C(F)(F)F (stereo not drawn)	none
CC1=NN(C(=O)c2ccc(Br)cc2)C(O)(C(F)(F)OC(F)(F)F)C1 (stereo not drawn)	Pf growth 96h inconclusive, Cycloheximide cs 17, Pf growth 48h 4.7µM
COc1ccccc1OCC(=O)NNC(=O)c1c(-c2ccccc2Cl)noc1C	none (no result: NS1 function inh)
CCOc1ccc(N/C=C/C(=O)c2ccc(OC)cc2)cc1	Pf growth 96h inconclusive, Shiga toxin inh 132, Cycloheximide cs 20
CC(C)CN1C(=O)c2ccc(NC(=O)c3ccccc3F)cc2C1=O	Pf growth 48h inconclusive (no result: Pf growth 96h)
CN(C)CC(=O)c1ccc(-c2ccccc2)cc1	Cycloheximide cs 24
Cc1nn(-c2ccccc2)c(N2CCCC2)c1/C=N/NC(=O)c1ccccc1O	Pf growth 96h 13.1µM, Pf growth 48h 8.28µM
COc1ccc(SC[C@H](CC(C)C)N2CCN(C)CCC2=O)cc1	Shiga toxin inh 75, Cycloheximide cs 17
O=C(N=c1nc2ccccn2s1)c1ccccc1	Shiga toxin inh 152, NS1 function inh 11µM, Cycloheximide cs 41
CCOc1ccccc1N1CCN(C(=O)c2c(CC)noc2C)CC1	Pf growth 48h inconclusive (no result: Shiga toxin inh, NS1 function inh, Cycloheximide cs)
O=C(OCc1cncs1)c1cccs1	none
COc1ccccc1NC(=O)COc1coc(CN2CCN(c3ccccc3)CC2)cc1=O	Pf growth 96h inconclusive, Pf growth 48h 13.1µM (no result: Shiga toxin inh, NS1 function inh, Cycloheximide cs)
CC(=O)c1ccc(C#CC(C)(C)O)s1	none
CCOc1ccc(OCC(=O)N2CCOCC2)cc1	none
O=C(NCCCOc1cccc(CN2CCCCC2)c1)c1ccc(Cl)c(Cl)c1	Pf growth 96h 2.3µM, Pf growth 48h inconclusive
CCOc1ccc(NC(=O)c2nccnc2CO)cc1	Shiga toxin inh 93, Cycloheximide cs 46
Cn1c(=O)c2c(nc(CN3CCN(C(=O)c4ccco4)CC3)n2Cc2cccc(Cl)c2)n(C)c1=O	Pf growth 48h 4.7µM
O=C(O)CCCNC(=O)c1ccc(NC(=O)Cc2ccc(Cl)cc2)cc1	Pf growth 96h inconclusive (no result: NS1 function inh)
O=C(NC(=S)Nc1cccc(O)c1)c1ccco1	Shiga toxin inh 94, Cycloheximide cs 54
Cc1ccc(CNC(=O)c2ccc(N3CCC4(CC3)CC(c3ccccc3)=NO4)c(NC(=O)c3ccccc3)c2)cc1	Pf growth 96h inconclusive, Pf growth 48h 4.65µM (no result: Shiga toxin inh, NS1 function inh, Cycloheximide cs)
Cc1cccc(C)c1NC(=O)c1sccc1SCc1cccc(C(F)(F)F)c1	Pf growth 96h inconclusive, Pf growth 48h inconclusive
CN(CC1CCCO1)S(=O)(=O)c1ccc(C(=O)NCc2ccccc2)cc1 (stereo not drawn)	none (no result: NS1 function inh)
CCCc1nnc(SCC(=O)NC2CCCC2)n1CCOC	none
Cc1cc(C)c2[nH]c(=O)c(CN(Cc3cccs3)C(=S)NCc3ccco3)cc2c1	none
Cc1nc(=O)c(-c2ccccc2)c(C)n1-c1ccc(C(=O)O)cc1	Pf growth 96h 1.65µM
COc1ccc(/C=N/NC(=O)c2ccco2)cc1COc1ccc(F)cc1	Pf growth 96h inconclusive, Pf growth 48h 9.3µM
COC(=O)CC1C(=O)NCCN1C(=O)CSc1nnnn1-c1ccc(OC)cc1 (stereo not drawn)	none (no result: NS1 function inh)
CC1(CCl)N([O-])C2=C(CCCC2)[N+]1=O (stereo not drawn)	Cycloheximide cs 14
COc1ccc(N2CCN(C(CNC(=O)C(=O)NCCc3c[nH]c4ccccc34)c3ccco3)CC2)cc1 (stereo not drawn)	Pf growth 96h inconclusive, Pf growth 48h inconclusive
CCCCSc1ncc(C(=O)OCC)c(N)n1	Pf growth 96h inconclusive, Shiga toxin inh 67.8, Cycloheximide cs 46.2
Cc1cc(NC(=O)Nc2cccc(Cl)c2)n(-c2ccccn2)n1	Pf growth 96h inconclusive, Pf growth 48h inconclusive
CCc1c(C)nc2ncnn2c1N1CCN(S(=O)(=O)c2ccc(OC)cc2)CC1	Pf growth 96h inconclusive
Cc1cc(Cl)ccc1NC(=O)CCN1C(=O)NC(C)(C)C1=O	Pf growth 48h inconclusive (no result: Shiga toxin inh, NS1 function inh, Cycloheximide cs)
C/C(CC(=O)Nc1cccc2c1CCCC2)=N\NC(=O)Cc1ccccc1	none
CC1CCc2c(sc(N)c2C(N)=O)C1 (stereo not drawn)	none
CCOC(=O)c1c(C)[nH]c(C(=O)Cn2c(=O)c3c(ncn3CC)n(Cc3ccccc3)c2=O)c1C	Pf growth 96h 10µM, Pf growth 48h 8.3µM
CC(=O)c1ccc(N2CCN(CC(=O)N(CC(C)C)c3c(N)n(CC(C)C)c(=O)[nH]c3=O)CC2)cc1	Cycloheximide cs 12 (no result: NS1 function inh)
O=C(NNc1nc2ccccc2o1)c1ccccc1	Shiga toxin inh 55.5, Cycloheximide cs 29.8
Cc1cc(C)cc(N(CC(=O)NC2CCCC2)S(=O)(=O)c2c(C)[nH]c(=O)[nH]c2=O)c1	none
COC(=O)C1=C(C)N(CCc2c[nH]c3ccccc23)C(=O)C1	none
O=C(Oc1coc(CSc2ncccn2)cc1=O)c1cccs1	Pf growth 96h inconclusive, Cycloheximide cs 16 (no result: NS1 function inh)
COc1ccc(-c2cc(-c3cc(OC)ccc3O)[nH]n2)cc1	Shiga toxin inh 97.4, Cycloheximide cs 45.1 (no result: Pf growth 96h, Pf growth 48h)
COCCNC(=O)CCN1N=C(c2ccccc2)CCC1=O	Pf growth 96h inconclusive
COc1ccc(N(CC(=O)Nc2ccc3c(c2)OCO3)S(=O)(=O)c2ccccc2)c(OC)c1	NS1 function inh inconclusive, Pf growth 48h inconclusive
COc1ccc(N/C(N)=N/c2nc(C)cc(C)n2)c(OC)c1	none
c1ccc2cc(CSCc3nc4ccccc4[nH]3)ccc2c1	Pf growth 96h inconclusive, Pf growth 48h 13µM
Cc1noc(C)c1CSCC(=O)N(C)CC(=O)Nc1ccc(Cl)c(C(F)(F)F)c1	Pf growth 96h inconclusive (no result: Shiga toxin inh, NS1 function inh, Cycloheximide cs)
CCCCCc1cc(=O)oc2c(C(CCN(CC)CC)c3ccc(OC)cc3)c(OC)cc(OC)c12 (stereo not drawn)	Pf growth 96h 1.85µM, Pf growth 48h 3.29µM
O=C(N/N=C/c1cc([N+](=O)[O-])ccc1O)c1ccncc1	Pf growth 96h inconclusive, Pf growth 48h 8.3µM
COc1ccccc1C(=O)NC(=O)Nc1nc(-c2ccccc2)cc(C(F)(F)F)n1	Pf growth 96h 3.7µM, Pf growth 48h 3.7µM
O=C(Nc1ccc(Cl)cc1F)c1cccc2ccccc12	Pf growth 96h inconclusive, Shiga toxin inh 34, Cycloheximide cs 27
O=[N+]([O-])c1ccc(C2=NCCO2)cc1	Shiga toxin inh 74, Cycloheximide cs 39
Cc1cccc2cc(CN(Cc3ccco3)C(c3nnnn3CCc3ccccc3)C(C)C)c(=O)[nH]c12 (stereo not drawn)	Pf growth 48h 1.9µM
Cn1c(=O)c2c(ncn2CN2CCN(Cn3cnc4c3c(=O)n(C)c(=O)n4C)CC2)n(C)c1=O	none (no result: Pf growth 96h, Shiga toxin inh, Cycloheximide cs, Pf growth 48h)
O=C(COc1coc(CN2CCc3ccccc3C2)cc1=O)Nc1cccc(F)c1	Pf growth 96h 4.65µM (no result: Shiga toxin inh, NS1 function inh, Cycloheximide cs)
O=C(Cc1ccc(-c2ccccc2)cc1)NCc1cccnc1	none
O=C(NC(=S)Nc1ccccc1C(=O)O)c1ccc2ccccc2c1	Cycloheximide cs 15
O=C(OCC(=O)c1ccccc1Br)c1ccncc1	Shiga toxin inh 62.6, Cycloheximide cs 24.2, Pf growth 48h inconclusive (no result: NS1 function inh)
O=C(CNC(c1ccccc1)c1ccccc1)Nc1ccccc1F	Pf growth 96h inconclusive, Pf growth 48h inconclusive
COc1cccc(N=Cc2c(O)n(Cc3ccco3)c(=O)[nH]c2=O)c1	none
Cc1ccc(O)c(Nc2ncnc3ccc([N+](=O)[O-])cc23)c1	Pf growth 48h inconclusive

From PubChem BioAssay
